Test in all cases: log2 ratio of Biotin-Ahx-Ub-VS probe labelling (fragment/DMSO); higher = less target engagement (more negative = stronger competition), active = hit call of the paper (q ≤ 0.05, log2 ratio ≤ -1)
Conditions in all cases: compound concentration: 200 uM; treatment time: 3 h

The target of one test is T1, USP42 (UniProt Q9H9J4).
T1 sequence (whole entry): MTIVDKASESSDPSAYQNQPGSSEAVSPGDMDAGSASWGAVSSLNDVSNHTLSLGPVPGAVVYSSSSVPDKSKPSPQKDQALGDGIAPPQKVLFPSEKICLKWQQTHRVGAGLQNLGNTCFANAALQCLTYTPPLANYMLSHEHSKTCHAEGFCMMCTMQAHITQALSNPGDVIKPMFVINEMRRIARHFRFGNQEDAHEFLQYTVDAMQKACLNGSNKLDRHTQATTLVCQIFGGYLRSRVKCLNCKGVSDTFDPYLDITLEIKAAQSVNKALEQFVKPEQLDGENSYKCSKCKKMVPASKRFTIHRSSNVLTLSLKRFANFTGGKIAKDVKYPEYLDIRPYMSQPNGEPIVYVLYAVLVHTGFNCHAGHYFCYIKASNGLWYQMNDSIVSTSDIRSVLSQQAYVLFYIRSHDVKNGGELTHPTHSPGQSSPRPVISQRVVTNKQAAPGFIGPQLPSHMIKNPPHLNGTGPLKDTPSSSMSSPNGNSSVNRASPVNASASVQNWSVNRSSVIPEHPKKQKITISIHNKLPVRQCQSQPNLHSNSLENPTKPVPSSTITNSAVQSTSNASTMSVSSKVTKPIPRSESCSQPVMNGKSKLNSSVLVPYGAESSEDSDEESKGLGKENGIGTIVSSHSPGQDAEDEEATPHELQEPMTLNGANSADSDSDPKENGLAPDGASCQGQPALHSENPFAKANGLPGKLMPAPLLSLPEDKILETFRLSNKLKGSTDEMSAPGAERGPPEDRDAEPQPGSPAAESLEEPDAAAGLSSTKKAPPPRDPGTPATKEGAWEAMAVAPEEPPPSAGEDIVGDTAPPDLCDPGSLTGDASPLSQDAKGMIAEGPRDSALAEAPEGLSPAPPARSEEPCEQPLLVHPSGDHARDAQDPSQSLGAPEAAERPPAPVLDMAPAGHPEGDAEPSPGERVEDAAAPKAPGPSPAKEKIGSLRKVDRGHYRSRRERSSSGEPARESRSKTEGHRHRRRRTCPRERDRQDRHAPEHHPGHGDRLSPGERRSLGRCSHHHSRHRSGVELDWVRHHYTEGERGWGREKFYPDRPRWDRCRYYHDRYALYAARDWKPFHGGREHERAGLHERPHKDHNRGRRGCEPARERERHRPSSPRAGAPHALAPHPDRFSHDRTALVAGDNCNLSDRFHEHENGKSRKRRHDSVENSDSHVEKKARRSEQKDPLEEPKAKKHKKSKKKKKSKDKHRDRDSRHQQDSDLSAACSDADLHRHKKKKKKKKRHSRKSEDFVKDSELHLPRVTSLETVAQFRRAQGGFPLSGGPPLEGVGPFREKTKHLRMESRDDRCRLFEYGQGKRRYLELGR
Put shortly: (§1)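 Triplicate samples of HEK293T lysate, 495 µg each, received fragment at 200 µM or vehicle for 3 h, followed by Biotin-Ahx-Ub-VS (0.5 µM final) for 1 h. After NeutrAvidin enrichment of labelled DUBs and LysC/trypsin digestion, peptides were run by diaPASEF LC-MS/MS. The values are average log2 fragment/vehicle ratios from global-median-normalised Spectronaut label-free quantities, tested by unpaired t-test on proteins having ≥2 unique peptides.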

The target of the next test is USP46 (UniProt P62068). The method in brief: as §1
USP46, sequence (P62068 whole entry): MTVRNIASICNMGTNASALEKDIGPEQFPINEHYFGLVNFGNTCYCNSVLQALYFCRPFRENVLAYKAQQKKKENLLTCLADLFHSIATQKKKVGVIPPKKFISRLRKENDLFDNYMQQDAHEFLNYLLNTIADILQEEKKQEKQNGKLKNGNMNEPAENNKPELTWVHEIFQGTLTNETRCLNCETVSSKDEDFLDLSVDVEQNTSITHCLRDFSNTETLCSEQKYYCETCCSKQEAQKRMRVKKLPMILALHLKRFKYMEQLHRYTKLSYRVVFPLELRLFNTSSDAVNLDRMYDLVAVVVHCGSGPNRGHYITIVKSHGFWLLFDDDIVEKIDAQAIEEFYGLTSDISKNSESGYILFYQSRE
For a further test, the target named is T2, USP47 (UniProt Q96K76).
T2 sequence (whole entry): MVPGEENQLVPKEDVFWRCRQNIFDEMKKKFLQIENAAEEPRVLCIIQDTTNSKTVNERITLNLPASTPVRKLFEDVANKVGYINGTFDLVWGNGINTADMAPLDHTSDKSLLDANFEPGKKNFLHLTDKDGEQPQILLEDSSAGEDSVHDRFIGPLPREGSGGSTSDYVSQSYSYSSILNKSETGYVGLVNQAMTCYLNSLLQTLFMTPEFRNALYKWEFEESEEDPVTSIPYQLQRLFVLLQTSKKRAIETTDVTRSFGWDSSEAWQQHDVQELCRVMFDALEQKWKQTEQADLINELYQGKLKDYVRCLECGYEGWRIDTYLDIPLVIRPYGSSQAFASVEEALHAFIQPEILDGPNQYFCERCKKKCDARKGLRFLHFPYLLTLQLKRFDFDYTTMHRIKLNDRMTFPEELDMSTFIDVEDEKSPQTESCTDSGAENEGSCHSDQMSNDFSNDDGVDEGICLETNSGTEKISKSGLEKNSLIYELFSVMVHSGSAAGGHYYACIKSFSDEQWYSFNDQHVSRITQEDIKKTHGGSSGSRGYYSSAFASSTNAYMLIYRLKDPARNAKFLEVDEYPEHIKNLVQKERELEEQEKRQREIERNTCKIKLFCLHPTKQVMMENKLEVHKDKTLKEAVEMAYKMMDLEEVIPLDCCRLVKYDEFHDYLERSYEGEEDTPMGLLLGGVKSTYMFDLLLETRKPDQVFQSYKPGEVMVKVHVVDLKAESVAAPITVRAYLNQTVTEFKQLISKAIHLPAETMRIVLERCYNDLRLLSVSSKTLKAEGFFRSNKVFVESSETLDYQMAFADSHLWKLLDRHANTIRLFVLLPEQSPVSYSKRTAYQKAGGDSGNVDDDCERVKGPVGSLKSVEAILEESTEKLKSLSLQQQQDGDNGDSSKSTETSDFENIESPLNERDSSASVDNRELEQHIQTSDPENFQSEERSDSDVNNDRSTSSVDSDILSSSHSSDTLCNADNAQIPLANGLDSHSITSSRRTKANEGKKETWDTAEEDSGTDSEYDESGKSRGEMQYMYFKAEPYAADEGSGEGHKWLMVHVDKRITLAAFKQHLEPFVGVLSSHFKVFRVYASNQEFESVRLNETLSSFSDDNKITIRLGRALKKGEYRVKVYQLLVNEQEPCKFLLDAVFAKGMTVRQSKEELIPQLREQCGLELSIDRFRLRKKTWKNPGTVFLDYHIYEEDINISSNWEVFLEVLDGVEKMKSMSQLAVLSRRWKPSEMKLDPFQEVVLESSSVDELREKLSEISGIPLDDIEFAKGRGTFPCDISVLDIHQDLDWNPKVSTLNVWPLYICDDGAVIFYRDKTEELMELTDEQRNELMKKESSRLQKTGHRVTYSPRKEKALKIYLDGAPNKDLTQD
Put shortly: as §1

The next test has as its target T3, USP48 (UniProt Q86UV5).
T3 sequence (whole entry): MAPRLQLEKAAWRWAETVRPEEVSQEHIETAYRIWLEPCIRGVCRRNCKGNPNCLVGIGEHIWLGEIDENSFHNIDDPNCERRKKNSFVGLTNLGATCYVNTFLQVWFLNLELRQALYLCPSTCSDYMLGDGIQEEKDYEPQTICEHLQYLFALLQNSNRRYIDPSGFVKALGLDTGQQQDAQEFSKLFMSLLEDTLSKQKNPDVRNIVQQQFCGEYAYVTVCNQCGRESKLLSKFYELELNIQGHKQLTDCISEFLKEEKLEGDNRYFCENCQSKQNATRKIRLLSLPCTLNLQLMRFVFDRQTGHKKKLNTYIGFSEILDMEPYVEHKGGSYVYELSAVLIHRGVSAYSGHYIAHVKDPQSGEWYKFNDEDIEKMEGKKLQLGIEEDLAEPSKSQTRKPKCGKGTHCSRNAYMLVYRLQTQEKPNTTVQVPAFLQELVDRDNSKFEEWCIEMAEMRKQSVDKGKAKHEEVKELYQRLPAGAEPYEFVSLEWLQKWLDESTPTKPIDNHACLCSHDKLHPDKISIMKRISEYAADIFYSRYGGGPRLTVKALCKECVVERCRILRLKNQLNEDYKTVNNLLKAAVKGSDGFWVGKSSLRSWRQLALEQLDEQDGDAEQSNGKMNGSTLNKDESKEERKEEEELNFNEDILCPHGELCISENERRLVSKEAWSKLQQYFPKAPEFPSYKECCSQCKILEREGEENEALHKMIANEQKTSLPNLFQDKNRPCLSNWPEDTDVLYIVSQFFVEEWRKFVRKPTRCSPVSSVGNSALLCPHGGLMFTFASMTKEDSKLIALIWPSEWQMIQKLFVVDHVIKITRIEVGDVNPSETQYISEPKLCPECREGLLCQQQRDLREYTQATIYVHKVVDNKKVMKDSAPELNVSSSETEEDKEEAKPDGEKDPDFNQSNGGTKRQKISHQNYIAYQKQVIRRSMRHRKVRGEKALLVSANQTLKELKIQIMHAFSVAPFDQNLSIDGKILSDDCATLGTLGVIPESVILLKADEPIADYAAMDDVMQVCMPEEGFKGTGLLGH
Put shortly: as §1

Another test concerns the target T4, USP5 (UniProt P45974).
T4 sequence (whole entry): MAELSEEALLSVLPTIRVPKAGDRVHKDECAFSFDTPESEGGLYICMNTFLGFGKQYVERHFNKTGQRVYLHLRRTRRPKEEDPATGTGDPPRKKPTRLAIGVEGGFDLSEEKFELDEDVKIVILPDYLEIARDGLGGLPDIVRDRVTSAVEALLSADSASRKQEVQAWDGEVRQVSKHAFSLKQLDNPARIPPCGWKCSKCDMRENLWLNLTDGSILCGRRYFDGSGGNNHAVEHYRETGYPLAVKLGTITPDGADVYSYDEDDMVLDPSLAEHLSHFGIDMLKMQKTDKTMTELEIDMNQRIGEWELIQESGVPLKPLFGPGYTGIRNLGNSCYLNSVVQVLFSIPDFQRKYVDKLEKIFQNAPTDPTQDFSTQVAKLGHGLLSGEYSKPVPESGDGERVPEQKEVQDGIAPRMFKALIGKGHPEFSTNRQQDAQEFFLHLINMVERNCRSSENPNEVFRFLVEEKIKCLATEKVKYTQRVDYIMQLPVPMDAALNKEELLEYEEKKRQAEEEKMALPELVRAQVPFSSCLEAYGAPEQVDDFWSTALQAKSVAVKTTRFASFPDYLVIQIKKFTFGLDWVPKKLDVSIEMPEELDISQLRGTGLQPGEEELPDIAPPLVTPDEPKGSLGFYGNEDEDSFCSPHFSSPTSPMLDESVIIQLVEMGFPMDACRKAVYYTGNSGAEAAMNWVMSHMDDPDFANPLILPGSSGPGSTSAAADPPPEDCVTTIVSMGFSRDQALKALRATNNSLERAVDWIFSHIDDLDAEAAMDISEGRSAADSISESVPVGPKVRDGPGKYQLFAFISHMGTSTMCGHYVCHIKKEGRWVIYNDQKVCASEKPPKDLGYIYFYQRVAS
Put shortly: as §1

The next test addresses USP54 (UniProt Q70EL1). Put shortly: as §1
Another test addresses USP7 (UniProt Q93009). The method in brief: as §1
A further test addresses T5, USP8 (UniProt P40818).
T5 sequence (whole entry): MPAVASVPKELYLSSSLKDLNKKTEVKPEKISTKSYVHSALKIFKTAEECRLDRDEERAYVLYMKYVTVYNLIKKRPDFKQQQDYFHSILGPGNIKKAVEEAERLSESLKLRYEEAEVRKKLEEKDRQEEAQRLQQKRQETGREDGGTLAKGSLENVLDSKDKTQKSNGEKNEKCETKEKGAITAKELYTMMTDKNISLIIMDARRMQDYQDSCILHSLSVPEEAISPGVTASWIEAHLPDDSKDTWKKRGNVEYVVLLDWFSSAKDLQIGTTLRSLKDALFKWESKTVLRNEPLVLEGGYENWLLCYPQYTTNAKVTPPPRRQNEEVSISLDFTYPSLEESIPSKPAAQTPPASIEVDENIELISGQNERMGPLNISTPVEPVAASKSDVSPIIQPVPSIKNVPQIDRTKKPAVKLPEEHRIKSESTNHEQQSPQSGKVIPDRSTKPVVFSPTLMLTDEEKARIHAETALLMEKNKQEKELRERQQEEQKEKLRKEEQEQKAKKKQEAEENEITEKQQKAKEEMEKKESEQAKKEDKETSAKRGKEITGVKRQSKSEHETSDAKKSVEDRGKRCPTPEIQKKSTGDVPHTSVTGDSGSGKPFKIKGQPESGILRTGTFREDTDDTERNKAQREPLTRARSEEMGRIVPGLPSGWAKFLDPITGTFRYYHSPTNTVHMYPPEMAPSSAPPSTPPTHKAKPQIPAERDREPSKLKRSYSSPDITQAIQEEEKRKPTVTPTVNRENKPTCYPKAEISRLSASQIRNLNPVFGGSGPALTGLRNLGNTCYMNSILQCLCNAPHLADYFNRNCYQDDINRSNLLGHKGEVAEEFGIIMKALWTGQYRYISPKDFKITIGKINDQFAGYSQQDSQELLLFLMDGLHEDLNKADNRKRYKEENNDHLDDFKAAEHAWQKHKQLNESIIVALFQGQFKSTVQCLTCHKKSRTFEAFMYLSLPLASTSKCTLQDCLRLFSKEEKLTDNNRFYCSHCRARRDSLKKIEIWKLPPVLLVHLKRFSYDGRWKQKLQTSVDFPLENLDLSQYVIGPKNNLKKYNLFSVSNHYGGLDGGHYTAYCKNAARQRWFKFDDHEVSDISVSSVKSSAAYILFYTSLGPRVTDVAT
The method in brief:
as §1

For the next test, the target named is USP9X (UniProt Q93008). Put shortly:
as §1

Another test addresses UniProt O00487. The method in brief:
as §1

Unmarked numbers belong to inactive results.

This is an account of results in the supplement of paper PMC11732987, “Enantioselective OTUD7B fragment discovery through chemoproteomics screening and high-throughput optimisation” (Communications Chemistry, 2025).

UniProt O00487, sequence (O00487 whole entry): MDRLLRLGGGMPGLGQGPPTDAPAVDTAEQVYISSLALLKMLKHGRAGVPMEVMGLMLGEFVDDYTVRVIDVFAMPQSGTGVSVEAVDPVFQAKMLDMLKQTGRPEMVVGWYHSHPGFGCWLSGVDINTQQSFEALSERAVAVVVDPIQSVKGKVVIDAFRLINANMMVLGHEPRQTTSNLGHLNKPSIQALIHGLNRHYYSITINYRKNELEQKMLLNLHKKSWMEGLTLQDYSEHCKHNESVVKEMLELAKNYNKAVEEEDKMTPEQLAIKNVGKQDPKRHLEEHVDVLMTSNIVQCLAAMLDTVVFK
USP54, sequence (Q70EL1 whole entry): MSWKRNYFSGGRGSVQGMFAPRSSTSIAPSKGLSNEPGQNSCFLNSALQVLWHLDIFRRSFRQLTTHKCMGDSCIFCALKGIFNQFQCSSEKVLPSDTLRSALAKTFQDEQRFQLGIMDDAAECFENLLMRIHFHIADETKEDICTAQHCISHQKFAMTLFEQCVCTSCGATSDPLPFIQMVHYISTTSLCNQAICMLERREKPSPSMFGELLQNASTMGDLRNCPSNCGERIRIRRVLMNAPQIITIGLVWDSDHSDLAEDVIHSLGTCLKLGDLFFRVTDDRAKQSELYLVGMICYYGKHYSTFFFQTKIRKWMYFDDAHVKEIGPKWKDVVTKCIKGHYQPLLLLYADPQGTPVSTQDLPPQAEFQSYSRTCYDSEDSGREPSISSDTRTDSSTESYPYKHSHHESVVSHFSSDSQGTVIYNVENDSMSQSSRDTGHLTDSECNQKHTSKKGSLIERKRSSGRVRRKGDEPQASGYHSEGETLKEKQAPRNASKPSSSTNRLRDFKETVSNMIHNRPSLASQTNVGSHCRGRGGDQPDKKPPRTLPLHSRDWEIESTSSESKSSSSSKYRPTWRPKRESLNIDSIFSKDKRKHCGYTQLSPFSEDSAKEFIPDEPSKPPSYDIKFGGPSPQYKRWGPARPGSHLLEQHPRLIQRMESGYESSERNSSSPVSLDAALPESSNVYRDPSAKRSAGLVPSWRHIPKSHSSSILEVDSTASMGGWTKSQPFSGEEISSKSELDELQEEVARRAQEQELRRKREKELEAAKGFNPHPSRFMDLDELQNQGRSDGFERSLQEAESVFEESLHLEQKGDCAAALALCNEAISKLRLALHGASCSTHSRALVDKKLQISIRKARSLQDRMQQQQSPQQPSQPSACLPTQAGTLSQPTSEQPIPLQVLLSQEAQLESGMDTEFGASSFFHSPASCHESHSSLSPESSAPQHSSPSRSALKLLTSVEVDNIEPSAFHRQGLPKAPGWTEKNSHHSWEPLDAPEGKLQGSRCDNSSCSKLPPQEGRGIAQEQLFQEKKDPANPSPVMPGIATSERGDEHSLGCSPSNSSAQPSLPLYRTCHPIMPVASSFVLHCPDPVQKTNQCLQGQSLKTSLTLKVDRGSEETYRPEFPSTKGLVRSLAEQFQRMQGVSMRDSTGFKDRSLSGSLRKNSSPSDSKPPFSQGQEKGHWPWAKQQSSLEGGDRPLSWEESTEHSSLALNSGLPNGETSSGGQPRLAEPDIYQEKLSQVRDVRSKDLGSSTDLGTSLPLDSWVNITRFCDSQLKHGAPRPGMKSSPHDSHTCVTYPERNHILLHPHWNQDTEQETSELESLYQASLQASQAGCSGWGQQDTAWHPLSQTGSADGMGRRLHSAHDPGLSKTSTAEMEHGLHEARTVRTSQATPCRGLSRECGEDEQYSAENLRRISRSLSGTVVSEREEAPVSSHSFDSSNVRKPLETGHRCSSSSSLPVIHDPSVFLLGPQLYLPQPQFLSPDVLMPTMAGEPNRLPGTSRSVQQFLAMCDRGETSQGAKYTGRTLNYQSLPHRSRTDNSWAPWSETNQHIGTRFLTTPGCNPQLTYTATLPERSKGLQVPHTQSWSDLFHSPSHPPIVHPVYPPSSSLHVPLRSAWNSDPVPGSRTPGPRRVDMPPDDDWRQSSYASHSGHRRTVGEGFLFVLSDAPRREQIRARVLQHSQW
USP7, sequence (Q93009 whole entry, looked up): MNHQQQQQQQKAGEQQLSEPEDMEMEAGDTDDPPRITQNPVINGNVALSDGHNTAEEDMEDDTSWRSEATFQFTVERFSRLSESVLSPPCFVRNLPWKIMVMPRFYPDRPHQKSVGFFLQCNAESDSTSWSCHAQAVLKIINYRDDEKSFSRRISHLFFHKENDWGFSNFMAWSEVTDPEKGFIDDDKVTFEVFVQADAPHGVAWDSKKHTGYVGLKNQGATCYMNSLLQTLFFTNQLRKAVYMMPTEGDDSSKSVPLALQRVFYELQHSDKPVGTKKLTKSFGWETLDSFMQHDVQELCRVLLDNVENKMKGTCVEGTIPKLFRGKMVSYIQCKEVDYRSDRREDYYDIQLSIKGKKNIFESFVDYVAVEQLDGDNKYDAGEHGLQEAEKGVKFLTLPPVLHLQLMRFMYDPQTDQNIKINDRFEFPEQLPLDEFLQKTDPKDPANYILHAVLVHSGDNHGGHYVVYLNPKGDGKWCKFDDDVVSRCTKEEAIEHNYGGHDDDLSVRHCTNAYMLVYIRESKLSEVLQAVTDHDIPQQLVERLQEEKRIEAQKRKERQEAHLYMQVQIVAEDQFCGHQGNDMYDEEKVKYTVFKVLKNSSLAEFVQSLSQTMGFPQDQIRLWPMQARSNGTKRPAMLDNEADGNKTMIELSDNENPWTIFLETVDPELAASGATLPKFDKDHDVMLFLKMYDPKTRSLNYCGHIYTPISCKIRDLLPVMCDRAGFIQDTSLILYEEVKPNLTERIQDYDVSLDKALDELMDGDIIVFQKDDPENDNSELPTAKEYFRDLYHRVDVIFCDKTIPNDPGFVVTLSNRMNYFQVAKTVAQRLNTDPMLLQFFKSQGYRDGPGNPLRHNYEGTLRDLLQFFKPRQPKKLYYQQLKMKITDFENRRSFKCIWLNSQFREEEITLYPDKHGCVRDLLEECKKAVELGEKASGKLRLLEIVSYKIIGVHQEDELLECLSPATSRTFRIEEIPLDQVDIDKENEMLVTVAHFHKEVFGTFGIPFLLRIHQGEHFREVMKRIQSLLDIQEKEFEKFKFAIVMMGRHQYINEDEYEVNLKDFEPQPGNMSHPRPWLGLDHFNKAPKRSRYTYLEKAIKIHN

With `O=C(CCl)N1c2ccccc2NC(=O)C12CCCC2`, the “log2 ratio of Biotin-Ahx-Ub-VS probe labelling” value with USP42 was 0.622; with USP46, -0.278; with USP47 it was 0.0188; with USP48 it was -1.04 (active); with USP5, 0.581; with USP54 it was -0.355. Besides, the “log2 ratio of Biotin-Ahx-Ub-VS probe labelling” value with USP7 is -2.11 (active); with USP8, 0.279; with USP9X, -0.316; with UniProt O00487, 0.0785.
